Assay outcomes from PubChem.
Compounds with a hit are over-represented: about 5.2% of the library has one in this group of screens.
SMARCA2 activ: increases SMARCA2 function in MMTV reporter cells | MG213 cells, MMTV-luciferase reporter, dexamethasone, overnight | activation, % at 9.1 µM | hit rate 1% among 370,000 | AID 652017; in the data active = activation above about 7.8%;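 also: 0% = vehicle wells and 100% = reference activator wells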
SKN-1 inh: C. elegans SKN-1 inhibition; C. elegans VP596 Pgst-4::GFP/RFP ratio, acrylamide-induced, 24 h; inhibition, % at 21.8 µM; hit rate 0.49% among 360,000; AID 624304;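 active = interference check ratio from 0.5 to 1.5 plus GFP to RFP signal ratio inhibition reaching or exceeding a fixed threshold, cut at about 30% in these data, passing the limit was not always enough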
esBAF inh: inhibitors of esBAF chromatin remodeling in mouse ES cells; Bmi1-luciferase knock-in reporter, 24 h; 100% = twice the neutral-well signal; reporter increase, % at 12.5 µM; hit rate 2% among 350,000; in the data active = activation above about 40%;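 also: 0% = median of the plate's neutral control wells and 100% = double that signal; a rise in the Bmi1 reporter signal indicates esBAF inhibition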
NadD block: NadD (S. aureus) enzyme inhibition; purified NadD enzyme, colorimetric absorbance read-out; inhibition, % at 20 µM; hit rate 0.78% among 360,000; in the data active = inhibition above about 26%
GRIN3A LBD mod: NR3A (human) ligand-binding domain modulation | hit rate 2.5% among 340,000 | NR3A LBD differential scanning fluorimetry, Tm shift; 0% = protein alone, 100% = glycine-bound protein | Tm shift relative to glycine control, % at 25 µM;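 active = melting temperature shift of at least 10% of the positive control shift, at one fixed dose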
Vif inh: inhibitors of HIV Vif. HEK293T cells, Vif self-association by quenched fluorescence, imaging, 24 h. inhibition, % at 7.49 µM. hit rate 0.35% among 340,000; in the data active = inhibition above about 50%, passing the limit was not always enough
* = called active by the depositor.

Results for O=C(NNC(=O)c1ccccc1OCc1ccccc1)c1ccccc1F ?
SMARCA2 activ: 4; SKN-1 inh: 18; esBAF inh: 60*; NadD block: -7; GRIN3A LBD mod: 10*; Vif inh: 3

Results for CO[C@H]1CN(C)C(=O)c2cc(NC(=O)NC(C)C)ccc2OC[C@@H](C)NC[C@H]1C ?
esBAF inh: -4

How did O=C(Nc1ccc(F)cc1)N1C[C@H]2[C@@H](c3ccccc31)[C@@H](CO)N2C(=O)c1ccncc1 do in these assays?
esBAF inh: 10

What do the screens show for `CNC(=S)N/N=C/c1ccc(C(C)C)cc1`?
SMARCA2 activ: 3; SKN-1 inh: 20; esBAF inh: 59*; NadD block: 0; GRIN3A LBD mod: -1

What do the screens show for `C[C@@H](O)C#Cc1ccc2c(c1)O[C@H](CN(C)CC1CC1)[C@@H](C)CN([C@@H](C)CO)S2(=O)=O`?
esBAF inh: 4

How did Cc1ccccc1S(=O)(=O)N1C[C@@H]2[C@H](c3ccccc31)[C@@H](CO)N2C(=O)CC1CC1 do in these assays?
esBAF inh: -6

What do the screens show for `CCCN1CCC(Oc2cccc(C(=O)NCCc3ccccc3)c2)CC1`?
SMARCA2 activ: 4; SKN-1 inh: -23; esBAF inh: 51*; NadD block: -8; GRIN3A LBD mod: 3; Vif inh: -1

What do the screens show for `COC(=O)c1sccc1NC(=O)C1C2C=CC(C2)C1C(=O)O` (centres undefined)?
SMARCA2 activ: -4; SKN-1 inh: 15; esBAF inh: -4; NadD block: -6; GRIN3A LBD mod: 3; Vif inh: 3

How did C[C@@H]1CN([C@@H](C)CO)C(=O)c2cc(NC(=O)Cc3ccccc3)ccc2O[C@@H]1CN(C)C(=O)Nc1ccc(C(F)(F)F)cc1 do in these assays?
esBAF inh: 2

How did O=C(CCCOC(=O)c1ccc(O)cc1O)c1ccc(Br)cc1 do in these assays?
SMARCA2 activ: -3; SKN-1 inh: -4; esBAF inh: 5; NadD block: -3; GRIN3A LBD mod: 10*; Vif inh: 1

What do the screens show for `CN(C)CCCNC(=O)[C@H]1[C@H](CO)[C@H]2Cn3c(ccc(-c4cccc(F)c4)c3=O)[C@@H]1N2C`?
esBAF inh: -5

How did CN(C)C(=O)C[C@@H]1C[C@@H]2c3cc(NS(=O)(=O)c4ccc(F)cc4)ccc3O[C@@H]2[C@H](CO)O1 do in these assays?
esBAF inh: -2

What do the screens show for `COC(=O)c1cc(Cl)c(NC(=O)c2cc3ccccc3o2)cc1OC`?
SMARCA2 activ: 0; SKN-1 inh: -2; esBAF inh: 8; NadD block: -8; GRIN3A LBD mod: 0; Vif inh: 63*

How did COc1ccc(NC(=S)NC(=O)c2ccccc2Cl)cc1 do in these assays?
SMARCA2 activ: 0; SKN-1 inh: 11; esBAF inh: 62*; NadD block: 2; GRIN3A LBD mod: 0; Vif inh: -15

How did Cc1cccc(/C=N/NC(=O)c2ccc(Br)cc2)c1 do in these assays?
SMARCA2 activ: 5; SKN-1 inh: 2; esBAF inh: 59*; NadD block: -5; GRIN3A LBD mod: -18; Vif inh: -6

Results for Cn1c(CNC(=O)c2ccco2)nnc1SCC(=O)Nc1ccccc1Cl ?
SMARCA2 activ: -2; SKN-1 inh: 1; esBAF inh: -3; NadD block: -3; GRIN3A LBD mod: 13*; Vif inh: -14

Results for Cc1cc(-c2ccc(F)cc2)n2ncc(-c3ccccc3)c2n1 ?
SMARCA2 activ: -1; SKN-1 inh: 24; esBAF inh: -58; NadD block: -9; Vif inh: 3

How did COc1cc(C)cc(C(=O)C=Cc2ccccc2)c1O do in these assays?
SMARCA2 activ: 5; SKN-1 inh: -7; esBAF inh: 8; NadD block: -4; GRIN3A LBD mod: 17*; Vif inh: -13
